# According to the supplement of paper PMC7380943:
# Where a name gives a salt, the structure may show the parent alone.
# Tested on: CLZ3 (HCA2 human fibroblast dual HR-NHEJ reporter)
# Assay: NHEJ repair efficiency (GFP+ cells) relative to control (log10 fold); higher = more non-homologous end joining
# Settings: 5 µM; doxycycline 0.5 ug/mL
# 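Also: compound given one day ahead of doxycycline, which switches on I-SceI endonuclease to cut the chromosomally integrated reporter and create DSBs.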
row,SMILES,NHEJ repair efficiency (log10)
1,CC(=O)O[C@@H]1CC[C@@]2(C)[C@@H](CC[C@]3(C)[C@@H]2C(=O)C=C2[C@@H]4[C@@H](C)[C@H](C)CC[C@]4(C)CC[C@]23C)[C@@]1(C)C(=O)O [3-Acetyl-11-Keto-Beta-Boswellic Acid],-0.179
2,C[C@@H]1O[C@@H](O[C@H]2[C@H](Oc3c(-c4ccc(O)cc4)oc4cc(O)cc(O)c4c3=O)O[C@H](CO)[C@@H](O)[C@@H]2O)[C@H](O)[C@H](O)[C@H]1O [Kaempferol 3-O-Neohesperidoside],0.0799
3,O[C@@H]1[C@@H](O)[C@@H](OC/C=C/c2ccccc2)O[C@H](CO[C@@H]2OC[C@H](O)[C@H](O)[C@H]2O)[C@H]1O [Rosavin],0.0495
4,C[C@H]1O[C@H](O[C@@H]2[C@@H](O)[C@H](OCCc3ccc(O)c(O)c3)O[C@H](CO[C@H]3OCC(O)(CO)[C@@H]3O)[C@H]2OC(=O)/C=C/c2ccc(O)c(O)c2)[C@@H](O)[C@@H](O)[C@@H]1O (some centres not stated) [Forsythoside B],0.0465
5,COc1cc2oc(=O)ccc2c(OC)c1C[C@@H](O)C(C)(C)O [Toddalolactone],0.0484
6,C=C1C[C@@]23CC[C@H]4[C@@](C)(CCC[C@@]4(C)C(=O)O[C@@H]4O[C@H](CO)[C@@H](O)[C@H](O)[C@H]4O)[C@@H]2CC[C@]1(O[C@@H]1O[C@H](CO)[C@@H](O)[C@H](O)[C@H]1O[C@@H]1O[C@H](CO)[C@@H](O)[C@H](O)[C@H]1O)C3 [Stevioside],0.149
7,c1ccc([C@H]2CN3CCSC3=N2)cc1 [Levamisole hydrochloride],0.0656
